Source: PubChem (several laboratories)
SARS 3CLpro inh: SARS-CoV 3CLpro protease inhibition | P0C6X7 | recombinant SARS-CoV 3CLpro, quenched FRET peptide cleavage | inhibition, % at 6 µM | 290,000 compounds, 0.14% hits | AID 1706; in the data active = inhibition above about 12%
PrPC TRFRET: cell surface PrPC inhibition, primary TR-FRET screen; P04156; TR-FRET read-out; inhibition, % at 13.8 µM; 370,000 compounds, 0.43% hits; in the data active = inhibition above about 24%; also: 0% = median of the test wells and 100% = reference compound wells
PrP UTR inh: suppresses PrP 5' UTR mRNA reporter expression | cell-based PrP 5' UTR mRNA reporter, plate reader | inhibition, % (concentration not given with the values) | 340,000 compounds, 0.35% hits; in the data active = inhibition above about 52%; also: 0 = median of the neutral control wells
Vc quorum ag: inducers of Vibrio cholerae quorum light production without autoinducers; activation, % at 18.7 µM; AID 588436; V. cholerae BH1578 lux reporter, luminescence, 6 h; 350,000 compounds, 0.16% hits; in the data active = activation mostly above about 9.7%, no sharp cut-off; inconclusive = no clear call, values can overlap the other calls; inactive = mostly below about 3.7%
PfHsp40 rescue: rescue of PfHsp40-mediated yeast toxicity | 340,000 compounds, 0.68% hits | S. cerevisiae expressing PfHsp40, growth rescue, ATP luminescence | AID 504582 | growth rescue, % at 12.5 µM; in the data active = growth rescue above about 28%, passing the limit was not always enough; inconclusive = no clear call, values can overlap the other calls;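 also: yeast W303a lacking pdr1 and pdr3 grown in galactose medium; growth measured after three days at 30 °C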
PriA SSB inh: blocks PriA binding to SSB C-terminal tail. 430,000 compounds, 0.6% hits. AID 1272365. AlphaScreen SSBct-PriA binding, biotinylated peptide. inhibition, % at 33 µM; in the data active = inhibition mostly above about 37%, no sharp cut-off; inactive = mostly below about 20%;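 also: plate controls were negative control peptide for no effect and reference peptide for full effect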
PrP UTR cherry: prion 5' UTR mRNA inhibition, cherry-pick retest; cell-based prion protein 5' UTR reporter, plate reader; 1,100 compounds, 48% hits; inhibition, % at 2.5 µM; shares compounds with PrP UTR inh; in the data active = inhibition above about 54%; inconclusive = no clear call, values can overlap the other calls
* hit, by the source's call; i = inactive; ? = inconclusive; nt = no result given; ! = a repeat was not active. An excerpt weighted towards active compounds, which were near 1.6% of everything screened.

SMILES	SARS 3CLpro inh	PrPC TRFRET	PrP UTR inh	Vc quorum ag	PfHsp40 rescue	PriA SSB inh	PrP UTR cherry
COc1ccc(CCc2cc(OC)c(OC)c(OC)c2)cc1	nt	12.2	57.3*	i	-2.1	-19.3	88.1*
CC(=O)Nc1cc2ccccc2oc1=O	-0.9	-2.0	-9.1	-0.2	-0.8	-4.6	nt
O=c1[nH]c2nc(NCc3cccc(Cl)c3)ncc2c(=O)n1-c1ccccc1F	nt	nt	nt	nt	nt	-6.0	nt
Cc1c(Cl)cccc1S(=O)(=O)N1Cc2cncnc2C1	nt	nt	nt	nt	nt	-9.0	nt
O=C(Nc1ccc(Cl)c(Cl)c1)c1ccc(Cn2cc(Cl)cn2)cc1	3.7	6.3	-47.4	i	0.2	-28.4	nt
Clc1ccccc1/C=C/c1nc(-c2ccccn2)no1	1.4	4.3	55.4*	-0.2	-0.9	-3.8	60.5*
CCOC(=O)c1ccc(NC(=O)CSc2ccc(-c3cccs3)nn2)cc1	nt	nt	nt	nt	nt	-3.0	nt
CCC(=O)c1ccc(Oc2nc3c(c(=O)n(C)c(=O)n3C)n2CC)cc1	2.2	5.3	57.7*	i	1.3	-2.2	7.3
O=C(NCCc1ccccc1)c1ccc2c(c1)OCO2	0.5	-1.4	58.1*	-0.4	1.3	-0.5	?
COc1ccc(S(=O)(=O)N(CC(C)C)C2CCS(=O)(=O)C2)cc1 (stereo unspecified)	nt	nt	nt	nt	nt	12.0	nt
O=C(CSc1nnc(-c2ccc(Br)cc2)o1)Nc1cccc(C(=O)O)c1	1.4	7.9	71.4*	i	0.4	-8.3	79.6*
Cc1nc2c([nH]1)C[C@@H](C(=O)N1CCN(C3CCC3)CC1)CC2	nt	nt	nt	nt	nt	-7.0	nt
N=c1ccn2c(n1)O[C@H]1[C@@H](CO)[C@H](O)O[C@H]12	nt	-0.1	52.2*	-0.4	-0.6	-4.9	37.9
CCCc1c(C(=O)Nc2ccc(C(F)(F)F)cc2)cnn1-c1ccccc1	5.6	9.5	65.1*	-0.8	1.0	-8.7	-9.7
O=C1CC(c2ccccc2F)C2=C(COC2=O)N1 (stereo unspecified)	3.9	1.0	-20.6	-0.2	1.5	6.8	nt
CNS(=O)(=O)c1ccc(NC(=O)c2cnn3c(C(F)F)cc(-c4ccccc4)nc23)cc1	-2.2	0.7	-7.4	-0.9	-0.2	-6.6	nt
O=C(CSc1nnc(-c2ccccc2)o1)Nc1ccccc1F	-1.5	-3.5	60.0*	i	0.0	-6.5	58.7*
COc1ccccc1-c1nnc2n1N=C(c1ccc(O)c(O)c1)CS2	2.3	nt	60.7*	-2.8	0.1	14.5	89.9*
COc1ccc2[nH]c(-c3cccc(F)c3)cc(=O)c2c1	-1.4	-1.4	62.2*	i	1.0	0.8	91.7*
CCOCCCn1c(=N)c(C(=O)NC2CCCCC2)cc2c(=O)n3cccc(C)c3nc21	nt	nt	nt	nt	nt	-2.0	nt
Cc1ccc(C)c(NC(=O)CSc2ccc(-c3ccccn3)nn2)c1	nt	nt	nt	nt	nt	36.6	nt
Cc1ccc2nc(-c3ccccc3)cc(-c3nn4c(-c5ccccc5)nnc4s3)c2c1	nt	nt	nt	nt	nt	-5.0	nt
CN(C)C(=O)c1cc(C(=O)c2c(F)cccc2F)c[nH]1	-0.9	-5.1	67.6*	i	-1.2	-5.7	-13.5
Cc1ccccc1CSc1nnc([C@@H]2CCCN2)o1	-3.0	0.1	73.6*	-0.5	0.0	-15.5	3.7
COC(=O)c1nn(-c2ccc3c(c2)CCN3C(C)=O)cc1O	-2.1	2.4	81.7*	-0.5	0.8	-12.6	80.6*
SMILES	SARS 3CLpro inh	PrPC TRFRET	PrP UTR inh	Vc quorum ag	PfHsp40 rescue	PriA SSB inh	PrP UTR cherry
COc1ccccc1OCCC(=O)OCC(=O)NCc1ccc(F)cc1	nt	4.0	87.6*	-0.5	0.3	-5.8	9.6
COc1cccc(N2CCN(C(=O)c3ccc(CS(=O)c4ccccc4C)o3)CC2)c1 (stereo unspecified)	-7.2	11.6	56.4*	-0.2	2.8	-2.2	83.5*
O=C(CNCc1ccco1)Nc1ccc(N2CCCCCC2)cc1	1.0	-3.2	82.7*	-0.2	0.2	44.5	-12.0
O=C(NCc1cccnc1)c1ccccc1Br	-4.5	-0.6	76.9*	-5.4	-0.3	1.9	2.6
CCOc1ccc(NC(=O)c2ccccn2)cc1	-2.3	-20.5	61.8*	i	-2.5	-19.4	72.2*
Cc1cccc2cc(C#N)c(SCC(=O)NNC(=O)Cc3ccccc3)nc12	0.1	2.0	1.6	-0.2	-0.1	-4.1	nt
Cc1c2c(=O)n(-c3nc4ccccc4s3)nc-2cc(O)n1Cc1ccccc1	10.0	nt	64.8*	-0.9	0.4	-2.9	34.8
CCOc1ccc(C2=Nn3c(nnc3-c3ccccc3OC)SC2)cc1	-0.4	18.1	68.6*	-2.2	-0.9	13.0	88.5*
Cc1ccc(NC(=O)N2CCCC2C(=O)NCc2ccc3c(c2)OCO3)cc1 (stereo unspecified)	4.3	2.4	-10.3	-0.2	-0.4	-14.4	nt
CC(C)(C)c1ccc(-c2noc(CCC(=O)Nc3cccnc3)n2)cc1	0.8	3.9	65.4*	i	-0.2	-5.2	33.5
COc1ccccc1N1CCN(CCNC(=O)c2ccc(Br)o2)CC1	nt	nt	nt	nt	nt	-15.0	nt
COc1cccc(C2=CC(c3cc(OC)ccc3OC)n3nnnc3N2)c1 (stereo unspecified)	4.1	-2.8	-23.7	-0.5	2.6	-36.6	nt
CCc1nc2sc(C(c3ccc([N+](=O)[O-])cc3)N3CCC4(CC3)OCCO4)c(O)n2n1 (stereo unspecified)	nt	nt	nt	nt	nt	2.0	nt
COC1=C(C)C(=O)C2=C(C1=O)C(CO)N1C(C#N)C3CC4C(C1C2N1CCOC41)N3C (stereo unspecified)	nt	-6.5	76.5*	5.6	-0.8	-14.4	92.0*
Cn1cccc1-c1cc(C(=O)NN=Cc2cc(Br)ccc2O)[nH]n1	nt	nt	nt	nt	nt	1.4	nt
O=C(O)c1cccc(COc2ccc3c(c2)CCC3)c1	4.0	-7.0	82.2*	i	2.5	-5.7	88.3*
COc1ccc(C2=Nn3c(nnc3-c3ccccc3C(F)(F)F)SC2)cc1OC1CCOC1 (stereo unspecified)	nt	5.0	15.2	-0.8	1.1	-16.2	nt
CCOc1ccc(S(=O)(=O)NCC(c2cccn2C)N2CCCC2)cc1C (stereo unspecified)	nt	nt	nt	nt	nt	21.0	nt
Cc1ccccc1C(=O)NNC(=O)C12CC3CC(CC(C3)C1)C2	3.9	7.9	87.8*	i	0.7	-2.1	-15.9
CC(=O)OCC(=O)Nc1c(C)cccc1C	1.9	-1.1	30.8	i	1.4	-15.8	nt
O=C(c1ccc2c3c(cccc13)CC2)C1CCCN(Cc2ccc(OCCO)cc2)C1 (stereo unspecified)	-1.1	-7.2	87.1*	-0.6	-0.6	9.9	-18.1
CN(C(=O)COC(=O)c1cnc(Cl)c(Cl)c1)C1CCS(=O)(=O)C1 (stereo unspecified)	-3.3	6.1	-38.0	-0.1	1.1	-2.2	nt
CCCCNC(=O)Nc1ccccc1C(=O)NCCC	-5.8	2.7	-6.8	-0.4	-0.9	-9.6	nt
C(=N\Nc1nc2ccccc2[nH]1)/c1ccccn1	-2.7	10.3	51.7*	-0.3	-1.0	nt	?
